Some test systems named below: HCT-15 colon; HT29 colon; SNB-75 CNS; SNB-19 CNS; U251 CNS; PC-3 prostate; SK-MEL-5 melanoma; UACC-62 melanoma; LOX IMVI melanoma; SK-MEL-28 melanoma; SK-MEL-2 melanoma; EKVX NSCLC; SN12C renal; TK-10 renal; ACHN renal; A498 renal; CCRF-CEM leukemia; MOLT-4 leukemia; UO-31 renal; CAKI-1 renal.
Common to all, as to assay: NCI-60 one-dose screen, 48 h (100 = growth as untreated, 0 = no growth, -100 = all killed)
What all share (details): 10 µM unless noted

Structures are written as SMILES. About 83,000 compounds went through this panel and 20% of them were active in at least one assay; those are over-represented in the sample as a whole.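 Values shown are percent growth following 48 h exposure of cells in 96-well plates to a single concentration of compound; below 10 was considered active.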 A number with no mark means an inactive call. Activity calls are given as the source filed them.

Take `O=C(Nc1ccc(Nc2ncccn2)cc1)NC1C=c2ccccc2=CC1` (stereo not drawn): the growth was 102% with HCT-15 colon; 103% in the assay on HT29 colon; 91.8% with SNB-75 CNS; 103% in the assay with SNB-19 CNS; 99% in the assay on U251 CNS; 108% in the assay with PC-3 prostate. Also, the growth is 99.7% in the assay on SK-MEL-5 melanoma; 92.9% with UACC-62 melanoma; 108% with LOX IMVI melanoma; 107% with SK-MEL-28 melanoma; 102% in the assay on SK-MEL-2 melanoma; 106% in the assay on EKVX NSCLC. For the same molecule, the growth with SN12C renal was 92.5%; with TK-10 renal, 112%; in the assay on ACHN renal, 105%; in the assay with A498 renal, 96.9%; with CCRF-CEM leukemia, 90%; in the assay on MOLT-4 leukemia, 87.5%.

`CC(C)(C)OC(=O)N1CCN(c2ccc(N)cc2)C(=O)C1`: the growth in the assay on HCT-15 colon is 100%; in the assay on HT29 colon, 117%; with SNB-75 CNS it was 87%; in the assay with SNB-19 CNS, 99.9%; in the assay with U251 CNS it was 107%; with PC-3 prostate, 109%. The growth in the assay on SK-MEL-5 melanoma is 99.2%; in the assay on UACC-62 melanoma, 98.1%; with LOX IMVI melanoma, 99.1%; with SK-MEL-28 melanoma, 104%; with SK-MEL-2 melanoma it was 111%; in the assay on EKVX NSCLC it was 98.6%. For the same molecule, the growth in the assay on UO-31 renal was 87.4%; in the assay on TK-10 renal it was 126%; with ACHN renal, 103%; in the assay with CAKI-1 renal, 98.3%; in the assay on CCRF-CEM leukemia it was 107%; in the assay with MOLT-4 leukemia, 101%.

As to `O=S(=O)(NCCCNc1nccc(-c2c(-c3ccccc3)nc3occn23)n1)c1ccc(Cl)cc1`, the growth is 79.8% in the assay on HCT-15 colon; 47.5% in the assay with HT29 colon; 95.6% in the assay with SNB-75 CNS; 97.8% in the assay on SNB-19 CNS; 86.6% with U251 CNS; 72.1% with PC-3 prostate. In addition, the growth in the assay on SK-MEL-5 melanoma was 70.3%; with UACC-62 melanoma, 68.8%; in the assay on LOX IMVI melanoma, 72.7%; in the assay with SK-MEL-28 melanoma it was 90%; in the assay on SK-MEL-2 melanoma, 88.3%; in the assay with EKVX NSCLC it was 89.1%. In addition, the growth is 44.4% in the assay on UO-31 renal; 102% in the assay on TK-10 renal; 58.3% with ACHN renal; 62% in the assay with CAKI-1 renal; 83.1% in the assay with A498 renal; 75.5% in the assay with CCRF-CEM leukemia. Further, the growth in the assay with MOLT-4 leukemia was 68.1%.

`C=C(C)[C@H]1CC/C(C)=C/CC[C@]2(C)O[C@H]2CC/C(COC(=O)[C@@H](OC(C)=O)[C@H](NC(=O)c2ccccc2)c2ccccc2)=C\[C@@H]1O`: the growth in the assay with HCT-15 colon is 105%; in the assay with HT29 colon, 102%; with SNB-75 CNS, 72.6%; with SNB-19 CNS, 81.8%; in the assay with U251 CNS, 99.2%; in the assay with PC-3 prostate it was 90.1%. Further, the growth with SK-MEL-5 melanoma was 78.8%; in the assay with UACC-62 melanoma, 59.3%; with LOX IMVI melanoma, 93.1%; in the assay on SK-MEL-28 melanoma, 104%; with SK-MEL-2 melanoma, 119%; with EKVX NSCLC, 84.7%. For the same molecule, the growth in the assay on UO-31 renal is 79.4%; in the assay with TK-10 renal it was 99.7%; in the assay on ACHN renal, 116%; with CAKI-1 renal it was 89.6%; in the assay with A498 renal, 92.8%; in the assay with MOLT-4 leukemia it was 98.2%.

`CS(=O)(=O)c1ccc(-c2cc(-c3nnc(SCC(=O)Nc4ccc(C(=O)/C=C/c5ccc(Cl)cc5)cc4)n3-c3ccccc3)c3ccccc3n2)cc1`: the growth with HCT-15 colon is 96.4%; in the assay with HT29 colon, 106%; in the assay with SNB-75 CNS, 72.3%; in the assay with SNB-19 CNS, 85.2%; in the assay with U251 CNS, 90.9%; in the assay on PC-3 prostate, 89.1%. Also, the growth was 95.7% in the assay on SK-MEL-5 melanoma; 80.2% with UACC-62 melanoma; 92.2% with LOX IMVI melanoma; 103% in the assay with SK-MEL-28 melanoma; 107% with SK-MEL-2 melanoma; 94% in the assay with EKVX NSCLC. In addition, the growth in the assay on SN12C renal is 91.3%; in the assay with TK-10 renal, 99.3%; in the assay with ACHN renal, 97.6%; with CAKI-1 renal, 86.2%; in the assay with CCRF-CEM leukemia, 99.6%; with MOLT-4 leukemia it was 90.5%.

In the case of `COc1cc2nc(-c3ccc(C(F)(F)F)cc3)cc(OCCCN3CCCCC3)c2cc1OC`, the growth is 9.99% (active) with HCT-15 colon; 15.8% in the assay with HT29 colon; -10.6% (active) with SNB-75 CNS; 62.5% in the assay on SNB-19 CNS; 49.6% in the assay on U251 CNS; 43.2% in the assay on PC-3 prostate. The growth with SK-MEL-5 melanoma was 15.5%; in the assay with UACC-62 melanoma, -34.7% (active); with LOX IMVI melanoma, -28.5% (active); with SK-MEL-28 melanoma, 51.4%; in the assay on SK-MEL-2 melanoma it was 61.4%; with EKVX NSCLC, 69.4%. The growth with SN12C renal was 45.7%; in the assay on TK-10 renal it was 105%; in the assay with ACHN renal, 38.2%; in the assay on CAKI-1 renal, 0.476% (active); in the assay with MOLT-4 leukemia, 35.8%.

For the molecule `COc1ccc(-c2nc(N/N=C/c3cccc(Br)c3)nc(N3CCOCC3)c2C#N)cc1`, the growth with HCT-15 colon was 7.3% (active); in the assay on HT29 colon it was 21.5%; with SNB-75 CNS, -17.7% (active); with SNB-19 CNS, 93.4%; in the assay with U251 CNS, 52.4%; in the assay with PC-3 prostate it was 47.8%. For the same molecule, the growth in the assay on SK-MEL-5 melanoma was 72%; in the assay on UACC-62 melanoma it was 84.4%; with LOX IMVI melanoma, 91.3%; with SK-MEL-28 melanoma, -8.47% (active); in the assay with SK-MEL-2 melanoma, 80.1%; in the assay with EKVX NSCLC it was 90.2%. Further, the growth was 43.5% with UO-31 renal; 90.8% in the assay with TK-10 renal; 54.6% in the assay on ACHN renal; 59.6% in the assay on CAKI-1 renal; 45.1% in the assay on A498 renal; 35.6% in the assay on CCRF-CEM leukemia. For the same molecule, the growth in the assay with MOLT-4 leukemia is 46.9%.

With `CCc1c(Nc2ccc(C)cc2)nc(N)[nH]c1=O`, the growth is 103% in the assay on HCT-15 colon; 100% in the assay with HT29 colon; 87% in the assay on SNB-75 CNS; 98.9% in the assay on SNB-19 CNS; 95.4% in the assay with PC-3 prostate; 102% in the assay with SK-MEL-5 melanoma. The growth with UACC-62 melanoma is 87.2%; in the assay with LOX IMVI melanoma it was 105%; with SK-MEL-28 melanoma, 101%; in the assay with SK-MEL-2 melanoma, 98.1%; in the assay on EKVX NSCLC, 92.1%; in the assay with SN12C renal it was 92.4%. Further, the growth in the assay with UO-31 renal is 85.8%; in the assay on TK-10 renal it was 104%; in the assay on ACHN renal, 103%; with CAKI-1 renal, 91.7%; in the assay with CCRF-CEM leukemia, 104%; with MOLT-4 leukemia, 101%.

For `O=C1Nc2c(ccc(Cl)c2Cl)/C1=C/c1ccc(F)cc1`, the growth with HCT-15 colon is 80.6%; in the assay with HT29 colon it was 91%; with SNB-75 CNS it was 76.1%; with SNB-19 CNS, 73.5%; in the assay on PC-3 prostate, 79.3%; in the assay on SK-MEL-5 melanoma it was 86.8%. The growth with UACC-62 melanoma is 79.6%; in the assay with LOX IMVI melanoma, 81.2%; in the assay with SK-MEL-28 melanoma, 115%; with SK-MEL-2 melanoma it was 5.62% (active); in the assay with EKVX NSCLC, 60.2%; in the assay on SN12C renal it was 98.3%. Also, the growth with UO-31 renal was 71.9%; with ACHN renal it was 85.9%; in the assay with CAKI-1 renal, 38%; in the assay with A498 renal, 92.5%; in the assay with CCRF-CEM leukemia, 93.5%; with MOLT-4 leukemia, 76%.

The record behind these values is PubChem BioAssay (NCI).
